Pf growth 96h = P. falciparum growth inhibition at 96 hours | P. falciparum luciferase reporter growth, 96 h | Potency, µM (series often up to 28.7 µM), actives largely listed as inhibitors | 320,000 tested, 6.9% active
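Readout is luminescence from an integrated firefly luciferase in P. falciparum. Red cells, 2% hematocrit and 0.05% parasitemia final, were cultured with compound through two parasite generations (96 hours) at 37 C, 5% CO2.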
Shiga toxin inh = inhibitors of Shiga toxin in Vero cells; Vero cells, Shiga toxin protein synthesis inhibition reporter; AID 2315; inhibition, % at 38.7 µM; 290,000 tested, 9.2% active; in the data active = inhibition mostly above about 28%, no sharp cut-off; inactive = mostly below about 43%
Pf growth 48h = inhibits P. falciparum growth in the first generation, 48 h. P. falciparum luciferase growth in erythrocytes, 48 h. Potency, µM (doses to about 28.7 µM), usual class: inhibitors. 310,000 tested, 5.9% active. AID 504832
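Compounds are pin-transferred into medium, infected erythrocytes (2% hematocrit, 0.1% parasitemia final) are added, and plates sit one parasite generation at 37 C in 5% CO2. Detection reagent is then added and luminescence measured.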
CHX counter = counter-screen for Shiga toxin inhibitors: cycloheximide protein synthesis inhibition. 300,000 tested, 12% active. cell reporter, cycloheximide protein synthesis inhibition counterscreen. max response, %. AID 2314; in the data active = max response mostly above about 13%, no sharp cut-off; inactive = mostly below about 14%; also: read at 38.3 µM for the half of the compounds with a filed dose
NS1 function inh = blocks influenza NS1 protein function; Potency, µM (doses to about 46.1 µM); 270,000 tested, 0.4% active; calls by dose curve; also: actives are rising curves; nearly all actives have a fitted effect of over 50% in size
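Compounds were scored for reversing the slow growth caused by influenza A NS1 in S. cerevisiae, measured by optical density at 600 nm. Assay medium contained 2% galactose at pH 6.0; NS1-free yeast of the same strain were the positive control.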
Sm TGR block = inhibitors of Schistosoma mansoni thioredoxin glutathione reductase; Potency, µM (titrated, usually from 114 µM), most hits filed as inhibitors; purified TGR, DTNB reduction, TNB absorbance 405 nm; Q962Y6; 360,000 tested, 3% active; also: nearly all actives have a fitted effect of over 60% in size
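First, TGR (20 nM dispensed) and NADPH were mixed with compound. Second, a 15 min room-temperature incubation followed. Third, further NADPH and then DTNB were added to start the reaction. Finally, TNB absorbance was monitored kinetically.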
Numbers stand for hits; 0 = inactive; ? = inconclusive; - = not tested or not shown; + = active, no number; ! = repeats disagree; [ ] = remark or other dose. Sampled rows, rich in hits. Any-hit rate of the full collection: about 21%. Unless noted, calls follow the shape of the dose curve; as a rule, active = well fitted curve in the direction sought with a large enough effect; inconclusive = small, poorly fitted or top-dose-only effect, or another doubt; inactive = no such curve, though single readings can be large; an effect the other way counts as inactive or inconclusive.

SMILES	Pf growth 96h	Shiga toxin inh	Pf growth 48h	CHX counter	NS1 function inh	Sm TGR block
CC1CCN(CC(C)OC(=O)c2ccc3c(c2)OCCO3)CC1 (stereo not drawn)	0	0	-	23	0	0
COc1ccc(-c2noc(CCC(=O)NCc3ccco3)n2)cc1	0	0	0	17	0	40µM
CCOc1ccc2nc(N3CCC(C(=O)NCCCN4CCOCC4)CC3)sc2c1	0	55.6	0	37.2	0	0
O=C(CCl)Nc1cccc(S(=O)(=O)NC2=NCCC2)c1	4.7µM	0	3.3µM	0	0	6.3µM
Cc1ccc(OCC(=O)NCCNC(=O)c2ccco2)cc1C	0	0	0	0	0	0
Cc1c(C(=O)NCCN(C)C)sc2nc3n(c(=O)c12)CCC3	-	-	-	-	-	0
CC(Oc1ccc(Br)cc1)C(=O)Nc1cc(S(=O)(=O)N2CCOCC2)ccc1N1CCCC1 (stereo not drawn)	13.1µM	-	?	-	-	0
COc1cccc(OCc2cc(C(=O)N3CCN(c4ccccc4OC)CC3)no2)c1	0	70	0	29	0	?
COc1ccc(NC(=O)c2ccc3c(c2)OCO3)cc1[N+](=O)[O-]	0	60	0	31	0	-
O=C(c1ccc(CSc2ccc(Cl)cc2)cc1)N1CCCC1	0	61	0[5.75 µM]	0	-	0
Cc1nc(NCCc2ccccc2F)c(C#N)c(C)c1[N+](=O)[O-]	0	0	?	0	0	0
C[C@@H]1C[C@H]2[C@@H]3CCC4=CC(=O)C=C[C@]4(C)[C@@]3(F)[C@@H](O)C[C@]2(C)[C@H]1C(=O)CO	9.3µM	0	?	0	0	0
Cc1ccc2nc(CN3CCN(C(=O)Nc4cccc(C)c4C)CC3)oc2c1	-	-	-	-	-	0
COC(=O)c1ccccc1NC(=O)COC(C)=O	0	0	0	0	0	?
O=C(OCC(=O)N1CCOCC1)c1cccc(S(=O)(=O)Nc2ccc(F)cc2)c1	0	-	?	-	-	0
CCOc1ccc(C(=O)Nc2cc(NC(=O)c3ccc(OCC)c(Cl)c3)cc(C(=O)O)c2)cc1Cl	0	0	0	0	0	-
CCn1cc(-c2csc(N)n2)c(C)n1	?	0	0	0	-	0
Cc1nn(-c2ccccc2)c2sc(C(=O)Nc3cccc(Cl)c3)cc12	-	-	-	-	-	0
Cc1cc(NCCCN2CCOCC2)n2nc(C)c(-c3ccc(F)cc3)c2n1	0	0	7.38µM	0	0	0
CCCn1c(-c2cccs2)nc2nc3ccccc3nc21	?	0	0	0	0	0
CCOC(=O)c1ccc(NC(=S)NC2CCCC2)cc1	?	+	0	22	0	0
O=c1ccn(-c2cccc(C(F)(F)F)c2)nc1-c1ccn(-c2ccccc2F)n1	5.9µM	0	?	0	0	0
CC(C)(C)OC(=O)N1CCC(c2c(C(=O)N3CCN(c4ccccn4)CC3)cnn2-c2ccc(F)cc2F)CC1	-	-	-	-	-	0
O=C(COc1coc(CN2CCc3ccccc3C2)cc1=O)Nc1cccc(Cl)c1	?	-	0	-	-	0
CC(=O)c1ccc(NC(=O)CSc2nc(N)c3cc4c(nc3n2)CCCC4)cc1	0	66	0	37	?	0
SMILES	Pf growth 96h	Shiga toxin inh	Pf growth 48h	CHX counter	NS1 function inh	Sm TGR block
O=C(CSc1nnc(-c2ccc(Cl)cc2)o1)N1CCc2ccccc21	-	-	-	-	-	0
N#CC1=C(N)Oc2n[nH]c(-c3ccc(F)cc3)c2C1c1cccnc1 (stereo not drawn)	5.9µM	0	-	0	0	0
CC(=O)c1cc2c(cc1NC(=O)CCc1c(C)nc3ncnn3c1C)OCO2	0	-	?	-	-	0
O=C1NN(c2ccccc2)C(=O)/C1=C/c1coc2ccccc2c1=O	?	54.1	0	81.1	0	0
COc1ccc(C(=O)n2nc(-c3ccco3)nc2N)cc1	0	0	0	0	0	32µM
Cc1ccccc1CNC(=O)CCCn1c(=O)c2cccn2c2cccnc21	-	-	-	-	-	0
CCOC(=O)N1CCN(C(=O)CCSc2ccc(Cl)cc2)CC1	0	0	0	0	0	0
COC(=O)CSC1=C(C#N)C(c2ccc(C(C)C)cc2)CC(=O)N1 (stereo not drawn)	0	0	-	0	0	0
CCCCNC(=S)NCc1ccc2c(c1)cc(C)n2C	0	0	?	0	0	0
CCOc1ccccc1NC(=O)Cn1c(=O)n(Cc2ccco2)c(=O)c2ccc(C(=O)NC3CCCC3)cc21	-	-	-	-	-	0
Cc1ccc(NC(=O)C2CCCN(S(=O)(=O)c3cccc4nonc34)C2)cc1 (stereo not drawn)	2.62µM	0	0	0	0	0

Screening data (PubChem BioAssay)
